Experimental findings from PubChem BioAssay (NCI) are described below.

About 83,000 compounds went through this panel and 20% of them were active in at least one assay; those are over-represented in the sample as a whole.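 Results are percent growth after 48 hours of single-concentration exposure. 100 means growth as in untreated cells, lower positive values show inhibition; negative values down to -100 show cell death.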 Values without a mark were called inactive. Calls of active or inactive are those of the source. How the source made its calls: active means growth percent below 10; inactive means the rest.

This experiment relates to HL-60(TB) leukemia. The experiment can be described thus: NCI-60 one-dose screen, 48 h (100 = growth as untreated, 0 = no growth, -100 = all killed). The settings on record: 10 µM unless noted.
Regarding `Oc1c(Cl)cc(Cl)cc1C(c1cc(Cl)cc(Cl)c1O)C(Cl)(Cl)Cl`, the growth is 1.53% (active).
On to `COc1cc(-c2nn(-c3ccc(C)cc3)cc2C(=O)O)ccc1O`, for which the growth was 82.2%.
Consider `CN(C)c1ccc2c(N(C)C)cc(N(C)C)nc2c1`, for which the growth was 92.1%.
With `N#C/C(=C/C=C/c1cccc(Cl)c1)S(=O)c1ccccc1` (stereo not given), the growth is -18.9% (active).
Regarding `CC1C=CC(OC(=O)C(C)(O)CCC(O)(C(=O)OC2CC(O)C(C(C)C)CC2(C)O)C(C)C)(C(C)C)CC1` (stereo not given), the growth is -50.8% [4.63 µM] (active).
`Cn1cc(-c2cnn3c(N)c(Br)c([C@@H]4CCCNC4)nc23)cn1`: the growth was 21.2%.
For `COc1cc(NC(=O)c2cc(O)c(C/C=C(\C)CCC=C(C)C)c(O)c2)cc2c1O[C@]1(C)CC[C@@H](O)C(C)(C)[C@H]1C2` the value was -7.34% (active); for `O=c1[nH]ccc2nc(N3CCC(O)CC3)nc(Nc3ccc(N4CCOCC4)cc3)c12`, 18.9%; for `Nc1c(S(=O)(=O)O)cc2c3c(cccc13)C(=O)OC2=O`, 134%.
Consider `S=C(NCCNC(=S)[S][Sn]([c]1ccccc1)([c]1ccccc1)[c]1ccccc1)[S][Sn]([c]1ccccc1)([c]1ccccc1)[c]1ccccc1`, for which the growth is -31% (active).
Turning to `CC1(C)CC[C@]23CC[C@]4(C)[C@H](CC[C@@H]5[C@@]6(C)CCCNC(C)(C)[C@@H]6CC[C@]54C)[C@H]2[C@H]1OC3`, the growth was -65.5% (active).
Take `Cc1ncc(C(=O)Nc2ccc(CN3CCN(C)CC3)c(C(F)(F)F)c2)cc1C#Cc1cnc2cccnn12`: the growth is -28.2% (active).
With `Cc1sc2ncnc(Sc3nc4ccccc4[nH]3)c2c1C`, the growth is -54.7% (active).
`COC1=C(OC)C(=O)C(CCCCCCCCCCO)=C(C)C1=O`: the growth was 76.8%.
To `Nc1ncnc(Nc2ccccc2)n1` belongs 107%; to `Fc1ccccc1C1c2ccccc2-c2nccn21` (stereo not given), 76.5%.
To `CC(C)CSc1nc(-c2ccc(F)cc2)c(C#N)c(N2CCCCC2)n1` belongs 101%.
As to `CCCn1cnc2c(c1=N)C(c1ccc(Cl)cc1)c1sc3c(F)cccc3c1O2` (stereo not given), the growth is 62.5%.
To `CC(C)c1nc(N(C)S(C)(=O)=O)nc(-c2ccc(F)cc2)c1/C=C/[C@@H](O)C[C@@H](O)CC(=O)O` belongs 114%; to `C=C1C(=O)O[C@H]2[C@H]1CC/C(COC(=O)N[C@H](Cc1c[nH]c3ccccc13)C(=O)OC)=C\CC[C@@]1(C)O[C@@H]21`, -58% (active); to `Cc1ccc2cnc(N)c(C#Cc3cc(C(=O)Nc4ccc(CN5CCN(C)CC5)c(C(F)(F)F)c4)cnc3C)c2c1`, 30%.
As to `O=C1/C(=C\c2ccccn2)c2ccccc2N1c1c(Cl)cccc1Cl`, the growth was 1.39% (active).
`CC(C)(C)[Si](C)(C)OCC1OC(n2cnc3c(N)ncnc32)CC1OS(C)(=O)=O` (stereo not given): the growth was 104%.
With `COc1cc([C@@H]2c3cc4c(cc3[C@H](OC3OC5COC(c6ccccc6)OC5C(O)C3O)[C@H]3COC(=O)[C@H]23)OCO4)cc(OC)c1OC` (stereo not given in full), the growth was -33.6% (active).
For `Cn1cnc([N+](=O)[O-])c1S(=O)(=O)Oc1ccccc1`, the growth is 54.3%.
Consider `Cc1ncc(C(=O)Nc2ccc(CN3CCN(C)CC3)c(C(F)(F)F)c2)cc1C#Cc1c(N)ncc2ccc(C#N)cc12`, for which the growth is 45.8%.
For `Cc1cc(CSc2ccc(Cl)cc2)ccc1N`, the growth is 3.9% (active).
With `C1CCN(c2nc(N3CCCCC3)nc(N3CCOCC3)n2)CC1`, the growth was 112%.
Consider `O=C(CNc1nc(-c2ccc(Cl)cc2)cs1)Nc1ccc(-c2nc3ccccc3s2)cc1`, for which the growth was 99.3%.
To `CCOc1cc(C(C)(C)C)ccc1C1=N[C@H](c2ccc(Cl)cc2)[C@H](c2ccc(Cl)cc2)N1C(=O)N1CCN(CC#Cc2cccc3c2CN([C@@H]2CCC(=O)NC2=O)C3=O)CC1` belongs -20.9% (active); to `COc1cc2oc(-c3cccc(NC(=O)c4ccc5c(c4)OCO5)c3)cc(=O)c2c(OC)c1OC`, 34.6%.
`O=C(Nc1ccc(/C=C2\SC(=O)N(Cc3ccc(OC(F)(F)F)cc3)C2=O)cc1)c1ccc(Cl)c([N+](=O)[O-])c1`: the growth was 71.3%.
Consider `CCOC(=O)C1=C(C)N(C)C(=O)N(C)C1c1ccccc1` (stereo not given), for which the growth was -4.05% (active).
To `CCC(c1ccccc1)c1noc(CCN(CC)CC)n1` (stereo not given) belongs 77.3%; to `COc1cc(CCn2nnc3c(Nc4ccc(N5CCOCC5)cc4)ncnc32)cc(OC)c1`, 106%.
In the case of `N#C/C(=C\c1c(-c2ccccc2)[nH]c2ccccc12)C(N)=O`, the growth was 39.6%.
On to `CCCCCCCCn1ccc2cc(NC(=O)Cn3cc(CN4CCOCC4)nn3)ccc21`, for which the growth is 97.4%.
In the case of `Cc1ccc(Nc2nc(N)nc(Nc3ccc4ccccc4c3)n2)cc1`, the growth was 22.5%.
For `NS(=O)(=O)c1ccc(N=Nc2c(O)n(Cc3ccccc3)c3ccc(Cl)cc23)cc1`, the growth was 95%.
Take `Nc1ccc(C(=O)/C=C/c2ccccc2)cc1`: the growth is 27.4%.
